Reference: PubChem BioAssay (NCATS)
Records with an inconclusive call do not appear. Active and inactive are the calls of the source. Calls follow the shape of the dose curve; as a rule, active = well fitted inhibition curve with a large enough effect; inconclusive = small, poorly fitted or top-dose-only effect; inactive = flat fitted curve, though single readings scatter.

Legend:
Assay in all cases: qHTS profiling for inhibitors of Plasmodium falciparum proliferation (AID 504749); also: nearly all actives have a fitted effect of over 60% in size
Conditions in all cases: P. falciparum in erythrocytes, SYBR Green DNA, 72 h; series mostly up to 28.7 µM
CP265 = test system: CP265
In short: (§1)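 Infected RBCs, 0.3% parasitemia/2.5% Hct final; cpd 72 h, 37 C, 5% CO2; lysis buffer with saponin/triton/SYBR Green I, o/n RT dark; FI 485/535; norm. to artemisinin (0.29 uM) and DMSO.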

CP266 = test system: CP266
In short: as §1

CP268 = test system: CP268
In short: as §1

CP269 = test system: CP269
In short: as §1

CP286 = test system: CP286
In short: as §1

CP291 = test system: CP291
In short: as §1

CP297 = test system: CP297
In short: as §1

CP305 = test system: CP305
In short: as §1

CP325 = test system: CP325
In short: as §1

CP329 = test system: CP329
In short: as §1

CP335 = test system: CP335
In short: as §1

DFO2036 = test system: DFO2036
In short: as §1

DIV14 = test system: DIV14
In short: as §1

DIV17 = test system: DIV17
In short: as §1

DIV30 = test system: DIV30
In short: as §1

Dd2 = test system: Dd2
In short: as §1

ECU = test system: ECU
In short: as §1

HB3 = test system: HB3
In short: as §1

ICS = test system: ICS
In short: as §1

N140 = test system: N140
In short: as §1

P93_24 = test system: P93_24
In short: as §1

P94_40 = test system: P94_40
In short: as §1

PAD = test system: PAD
In short: as §1

PC15 = test system: PC15
In short: as §1

PC26 = test system: PC26
In short: as §1

SC27B = test system: SC27B
In short: as §1

TAB109 = test system: TAB109
In short: as §1

TAB113 = test system: TAB113
In short: as §1

TAB165 = test system: TAB165
In short: as §1

W2 = test system: W2
In short: as §1

Measured: Potency
Potency is read from the fitted curve at half-maximal effect.

C/C=C\C[C@H](C)[C@H](O)[C@H]1C(=O)N[C@@H](CC)C(=O)N(C)CC(=O)N(C)[C@@H](CC(C)C)C(=O)N[C@@H](C(C)C)C(=O)N(C)[C@@H](CC(C)C)C(=O)N[C@@H](C)C(=O)N[C@@H](C)C(=O)N(C)[C@@H](CC(C)C)C(=O)N(C)[C@@H](CC(C)C)C(=O)N(C)[C@@H](C(C)C)C(=O)N1C
active: CP265 3.55 µM | CP266 10.7 µM | CP268 15.1 µM | CP269 6.01 µM | CP286 7.08 µM | CP291 10.7 µM | CP297 4.78 µM | CP305 6.01 µM | CP325 7.57 µM | CP329 6.01 µM | CP335 4.26 µM | DFO2036 2.51 µM | DIV14 6.75 µM | DIV17 8.49 µM | DIV30 13.5 µM | Dd2 5.01 µM | ECU 2.24 µM | HB3 7.08 µM | ICS 3.98 µM | N140 2.82 µM | P93_24 5.01 µM | P94_40 5.01 µM | PAD 3.55 µM | PC15 11.2 µM | PC26 6.75 µM | SC27B 2.82 µM | TAB109 3.55 µM | TAB113 3.55 µM | TAB165 4.47 µM | W2 1.9 µM
